# Hit rate of the full screen: of about 39,000 compounds, about 3,300 (8.5%) were called active. The sample as a whole holds a higher share of actives than the screen did.
# Test system: HepG2
# Assay: cytotoxicity call (relative viability < 0.9)
# Settings: 10 µM
row,Structure (SMILES),cytotoxicity call
1,C[C@H](CO)N1C[C@H](C)[C@H](CN(C)C(=O)Nc2ccc(C(F)(F)F)cc2)OCCCC[C@H](C)Oc2ccc(NC(=O)Nc3ccc(C(F)(F)F)cc3)cc2C1=O,inactive
2,C[C@@H]1CN([C@@H](C)CO)S(=O)(=O)c2ccc(C#C[C@@H](C)O)cc2O[C@H]1CN(C)C(=O)CN(C)C,inactive
3,COc1ccc(NC(=O)Nc2ccc3c(c2)C(=O)N([C@@H](C)CO)C[C@@H](C)[C@@H](CN(C)Cc2ccc(C(=O)O)cc2)OCCCC[C@@H](C)O3)cc1,inactive
4,C[C@@H]1CN([C@H](C)CO)C(=O)c2cccc(NC(=O)Nc3cccc4ccccc34)c2O[C@@H]1CN(C)C(=O)NC1CCCCC1,inactive
5,NC(=O)C1CCN(C(=O)c2ccc(NC3=N[C@H]4CS(=O)(=O)C[C@@H]4S3)cc2)CC1,inactive
6,O=C(C[C@@H]1C[C@@H]2c3cc(NC(=O)c4ccc5c(c4)OCO5)ccc3O[C@@H]2[C@@H](CO)O1)NCCc1ccccc1,inactive
7,CC(C)NC(=N)NC(=N)Nc1ccc(Cl)cc1.Cl,active
8,C=CCNC(=O)[C@H]1[C@@H]2C(=O)O[C@@H](c3ccccc3)[C@@H](c3ccccc3)N2[C@@H](c2ccccc2OCCO)[C@]12C(=O)Nc1ccc(C#CC3=CCCCC3)cc12,inactive
9,C[C@@H]1CN([C@@H](C)CO)C(=O)c2cc(NC(=O)Nc3cccc4ccccc34)ccc2O[C@@H](C)CCCCO[C@@H]1CN(C)Cc1ccccc1,active
10,COCC(=O)N1CC[C@@H]2N(S(C)(=O)=O)CC[C@@]2(C(=O)N2CCOCC2)CC1,inactive
11,C[C@H](CO)N1C[C@H](C)[C@H](CN(C)S(=O)(=O)c2ccc(Cl)cc2)OCCCC[C@H](C)Oc2ccc(NS(=O)(=O)c3cccs3)cc2C1=O,inactive
12,Cc1ccc(S(=O)(=O)Nc2ccc3c(c2)CC(=O)N([C@H](C)CO)C[C@@H](C)[C@@H](CN(C)Cc2ccc(Oc4ccccc4)cc2)O3)cc1,active
13,C[C@H]1CN([C@@H](C)CO)C(=O)c2cc(C#CC3(O)CCCC3)cnc2O[C@H]1CN(C)C(=O)Cc1ccncc1,inactive
14,Cc1noc(C)c1S(=O)(=O)Nc1ccc2c(c1)C(=O)N([C@@H](C)CO)C[C@@H](C)[C@@H](CN(C)C(=O)Nc1ccccc1)OCCCC[C@@H](C)O2,inactive
15,CC(=O)OC1CC2C(C)(C)C(O)CCC2(C)C2CCC3(C)C(c4ccoc4)OC(=O)C4OC43C12C (centres undefined),inactive
16,COc1ccc2c3c([nH]c2c1)[C@H](CO)N(CC1CCCC1)C[C@]13CCN(CC1)C(=O)Nc1cccc(c1)F,inactive
17,CC(=O)Nc1ccc(OC(C)=O)cc1,inactive
18,Nc1nnc(SCC(=O)N2CCOCC2)[nH]1,inactive
19,C[C@@H]1CCCCO[C@@H](CN(C)C(=O)c2ccccc2)[C@@H](C)CN([C@H](C)CO)C(=O)c2cc(NC(=O)CCC(F)(F)F)ccc2O1,inactive
20,CC(C)NC(=O)Nc1ccc2c(c1)C(=O)N([C@@H](C)CO)C[C@@H](C)[C@@H](CN(C)S(=O)(=O)c1cn(C)cn1)OCCCC[C@@H](C)O2,inactive
21,CN(C)CCNC(=O)c1ccccn1,inactive
22,Cc1sc(Nc2ccccc2)nc1-c1ccc(Cl)cc1,active
23,C[C@@H]1CN([C@@H](C)CO)C(=O)c2cc(NS(=O)(=O)c3ccc(Cl)cc3)ccc2O[C@@H](C)CCCCO[C@H]1CN(C)Cc1ccc(C(F)(F)F)cc1,active

row,Structure (SMILES),cytotoxicity call
1,CC(C)NC(=O)Nc1ccc2c(c1)C(=O)N([C@@H](C)CO)C[C@@H](C)[C@@H](CN(C)C(=O)Nc1ccc(F)cc1)OCCCC[C@@H](C)O2,inactive
2,C[C@@H]1CN([C@H](C)CO)C(=O)c2cccc(NC(=O)Nc3ccccc3)c2O[C@H]1CN(C)C(=O)Nc1ccc(C(F)(F)F)cc1,inactive
3,CC(C)CC#Cc1ccc2c(c1)O[C@@H](CN(C)C(=O)Cc1ccccn1)[C@@H](C)CN([C@@H](C)CO)S2(=O)=O,inactive
4,Cc1noc(C)c1S(=O)(=O)Nc1ccc2c(c1)C(=O)N([C@@H](C)CO)C[C@@H](C)[C@H](CN(C)C(=O)Nc1ccc(C(F)(F)F)cc1)OCCCC[C@H](C)O2,inactive
5,O=C(C[C@@H]1CC[C@H]2[C@@H](COC[C@H](O)CN2S(=O)(=O)c2cccc(F)c2)O1)NCCCN1CCOCC1,inactive
6,C[C@@H]1CN([C@H](C)CO)C(=O)c2cc(NC(=O)C3CCCCC3)ccc2O[C@H]1CN(C)Cc1ccc(Oc2ccccc2)cc1,inactive
7,COc1ccc(S(=O)(=O)N(C)C[C@H]2OCCCC[C@@H](C)Oc3ccc(NS(=O)(=O)c4ccc(Cl)cc4)cc3C(=O)N([C@@H](C)CO)C[C@H]2C)cc1,active
8,C[C@@H]1CCCCO[C@@H](CN(C)Cc2ccc(C(=O)O)cc2)[C@H](C)CN([C@H](C)CO)C(=O)c2cc(NC(=O)Nc3ccc(C(F)(F)F)cc3)ccc2O1,inactive
9,C[C@@H]1CN([C@@H](C)CO)C(=O)CCCn2nncc2CO[C@@H]1CN(C)C(=O)C1CC1,inactive
10,COc1ccccc1CNC(=O)C[C@H]1C[C@H]2c3cc(NC(=O)C4CCOCC4)ccc3O[C@H]2[C@H](CO)O1,inactive
11,Cl.Cl.N=C(NCCCCCCNC(=N)NC(=N)Nc1ccc(Cl)cc1)NC(=N)Nc1ccc(Cl)cc1,active
12,C[C@H]1CCCCO[C@@H](CN(C)C(=O)Nc2cccc3ccccc23)[C@@H](C)CN([C@@H](C)CO)C(=O)c2cc(NS(=O)(=O)c3ccccc3)ccc2O1,inactive
13,C[C@H]1CN([C@@H](C)CO)C(=O)c2cccc(NC(=O)Nc3ccc4c(c3)OCO4)c2O[C@@H]1CN(C)S(=O)(=O)c1cn(C)cn1,inactive
14,COc1cc(CN)cc(OC)c1OC,inactive
15,C[C@@H]1CN([C@H](C)CO)S(=O)(=O)c2ccc(C#Cc3ccccc3)cc2O[C@H]1CN(C)C(=O)CN(C)C,active
16,C[C@H]1CN([C@@H](C)CO)C(=O)c2cc(NC(=O)Nc3ccc(C(F)(F)F)cc3)ccc2O[C@H]1CN(C)S(C)(=O)=O,inactive
17,C[C@H]1CN([C@@H](C)CO)S(=O)(=O)c2ccc(C#Cc3ccccc3)cc2O[C@@H]1CN(C)C(=O)Cc1ccccn1,inactive
18,C[C@H]1CCCCO[C@@H](CN(C)CC2CCCCC2)[C@@H](C)CN([C@@H](C)CO)C(=O)c2cc(NC(=O)C3CCCCC3)ccc2O1,inactive
19,C[C@H]1CN([C@@H](C)CO)C(=O)Cc2cc(NC(=O)Nc3ccc(C(F)(F)F)cc3)ccc2O[C@@H]1CN(C)Cc1ccc2c(c1)OCO2,inactive
20,COCCNC(=O)C[C@H]1C[C@@H]2c3cc(NC(=O)Nc4ccc(C(F)(F)F)cc4)ccc3O[C@@H]2[C@H](CO)O1,inactive
21,COc1ccccc1CN1C(=O)c2ccccc2[C@@]2(Cc3ccccc3N(C(C)C)C2=O)[C@@H]1c1ccc(CO)cc1,inactive
22,O=c1n(-c2ccccc2)c(=O)n2n1CC(COc1ccccc1)=C1[C@@H](CCc3ccccc3)OB(O)C[C@@H]12,inactive
23,C[C@@H]1CCCCO[C@@H](CN(C)CC2CCCCC2)[C@H](C)CN([C@H](C)CO)C(=O)c2cc(NS(=O)(=O)c3cccs3)ccc2O1,inactive

row,Structure (SMILES),cytotoxicity call
1,COc1cccc(C#Cc2ccc3c(c2)O[C@@H](CN(C)C(C)=O)[C@H](C)CN([C@H](C)CO)S3(=O)=O)c1,inactive
2,C[C@H]1CN([C@@H](C)CO)C(=O)Cc2cc(NC(=O)NC3CCCCC3)ccc2O[C@H]1CN(C)Cc1ccc(C(=O)Nc2ccccc2N)cc1,active
3,O=C(CCCCCCC(=O)Nc1ccc([C@@H]2O[C@H](CSc3nc(-c4ccccc4)c(-c4ccccc4)o3)C[C@H](c3ccccc3)O2)cc1)NO,inactive
4,C[C@H](CO)N1C[C@H](C)[C@@H](CN(C)S(=O)(=O)c2cccs2)Oc2ccc(NC(=O)CCCN(C)C)cc2C1=O,inactive
5,COc1ccc(cc1)S(=O)(=O)N1CC[C@]2(CC1)CN([C@H](CO)c1c2c2ccc(cc2n1C)OC)C(=O)CN(C)C,active
6,COc1ccc2c3c([nH]c2c1)[C@H](CO)N(C[C@]13CN(CC2CCCCC2)C1)S(=O)(=O)c1cn(cn1)C,inactive
7,CN(C)CC(=O)N1[C@@H]2c3ccc(C4=CCCC4)c(=O)n3C[C@H]1[C@H](CO)[C@H]2C(=O)NCC1CC1,inactive
8,C[C@H]1CN([C@@H](C)CO)C(=O)c2cc(Br)cnc2O[C@@H]1CN(C)C(=O)Nc1ccc(F)cc1,inactive
9,"CC(C)CCC[C@@H](C)[C@H]1CC[C@H]2[C@@H]3C[C@@H](O)[C@@]4(O)C[C@@H](O)CC[C@]4(C)[C@H]3CC[C@]12C [CHOLESTAN-3beta,5alpha,6beta-TRIOL ]",active
10,COc1cccc(CNC(=O)C[C@@H]2C=C[C@H](NC(=O)C3CCOCC3)[C@@H](CO)O2)c1,inactive
11,C[C@@H]1CN([C@H](C)CO)S(=O)(=O)c2ccc(C#Cc3ccncc3)cc2O[C@@H]1CN(C)C(=O)C1CCOCC1,active
12,Cc1ccc(Nc2ncc3c(n2)N(C)C(=O)N(c2cc(NC(=O)c4cccc(C(F)(F)F)c4)ccc2C)C3)cn1,active
13,CN(C)CC(=O)N[C@@H]1CC[C@H](CC(=O)O)O[C@@H]1CO,inactive
14,C[C@@H]1CN([C@H](C)CO)C(=O)c2cc(NS(=O)(=O)c3ccc(F)cc3)ccc2O[C@H]1CN(C)Cc1ccc(-c2ccccc2)cc1,active
15,CO[C@H]1CN(C)C(=O)c2ccc(NC(=O)NC(C)C)cc2OC[C@H](C)N(Cc2ccc(-c3ccccn3)cc2)C[C@@H]1C,inactive
16,C[C@H]1CCCCO[C@@H](CN(C)C(=O)Nc2cccc3ccccc23)[C@@H](C)CN([C@@H](C)CO)C(=O)c2cc(NS(=O)(=O)c3cccs3)ccc2O1,inactive
17,C[C@H]1CN([C@@H](C)CO)C(=O)c2cc(NC(=O)CCC(F)(F)F)ccc2O[C@H]1CN(C)Cc1ccc(Cl)c(Cl)c1,inactive
18,Cc1ccc(S(=O)(=O)Nc2ccc3c(c2)C(=O)N([C@H](C)CO)C[C@H](C)[C@H](CN(C)S(=O)(=O)c2ccc(Cl)cc2)OCCCC[C@@H](C)O3)cc1,inactive
19,C[C@@H]1CN([C@@H](C)CO)C(=O)Cc2cc(NS(=O)(=O)c3ccc(F)cc3)ccc2O[C@H]1CN(C)Cc1ccc(Cl)c(Cl)c1,inactive
20,Cc1ccc(NC(=O)[C@@H]2[C@@H]3CC/C=C\CC/C=C/CC[C@@H]32)cc1C,inactive
21,Cc1ccc(S(=O)(=O)Nc2cccc3c2O[C@H](CN(C)Cc2ccc(-c4ccccc4)cc2)[C@@H](C)CN([C@@H](C)CO)C3=O)cc1,inactive
22,O=C1CN(S(=O)(=O)Cc2ccccc2)C[C@@H]2[C@H](c3ccc(C#Cc4ccc(F)cc4)cc3)[C@@H](CO)N12,inactive
23,C[C@@H]1CCCCO[C@H](CN(C)C(=O)Nc2cccc3ccccc23)[C@H](C)CN([C@@H](C)CO)C(=O)c2cc(NC(=O)Nc3ccc4c(c3)OCO4)ccc2O1,inactive
